This is part of a sample that, as a whole, favours compounds with a hit. Of some 83,000 tested, about 20% had one in any assay.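 How to read the values: 0–100, growth inhibition (40 = 60% inhibited); 0, no net growth; -100 to 0, cell death (-40 = 40% of starting cells died; -100 = all dead).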 Calls of active or inactive are those of the source. The calls were made as follows: active = growth percent below 10; inactive = the rest.
system: HL-60(TB) leukemia; assay: NCI-60 one-dose screen, 48 h (100 = growth as untreated, 0 = no growth, -100 = all killed); details: 10 µM unless noted

| Structure (SMILES) | growth |
| --- | --- |
| O=c1[nH]c2ccccc2n2cc3cccnc3c12 | 87.5% (inactive) |
| COc1ccc2c(c1)c(-c1nc(-c3c[nH]c4ncccc34)cs1)cn2CCO | 58% (inactive) |
| Cc1ccc2cnc(N)c(C#Cc3cc(C(=O)Nc4ccc(CN5CCN(C)CC5)c(C(F)(F)F)c4)cnc3C)c2c1 | 30% (inactive) |
| COc1cccc2c1O/C(=C\c1ccc([N+](=O)[O-])s1)C2=O | 39% (inactive) |
| COC(=O)c1c[nH]c2cc(OC(C)C)c(OC(C)C)cc2c1=O | 106% (inactive) |
| O=C(/C=C/c1ccccc1)Nc1ncc(Cc2ccccc2Cl)s1 | -10.1% (active) |
| O=C1C2=C(Nc3cc([N+](=O)[O-])ccc3N2)OC1c1c2ccccc2cc2ccccc12 (stereo not drawn) | 14.2% (inactive) |
| CCOc1cc(-c2ccc[nH]2)[nH]c1/C=C1\N=C(C)C(C(=O)OC)=C1C | -42.7% (active) |
| COC(=O)[C@]12CC[C@@H](C)[C@H](C)[C@@H]1C1=CC[C@@H]3[C@@]4(C)C[C@@H](O)[C@H](O)[C@@](C)(CO)C4=CC[C@@]3(C)[C@]1(C)CC2 | -28% (active) |
| CCOC(=O)CC(c1ccccc1)C(C#N)c1ccccc1 (stereo not drawn) | 99.3% (inactive) |
| O=C(O)c1ccc(-c2nn(-c3ccc(C(F)(F)F)cc3)cc2CNc2ccc(Oc3ccccc3)cc2)cc1 | 35.5% (inactive) |
| Cc1ccc(/C=C/c2c(C(=O)/C=C/c3ccccc3)c(C)nc3ccccc23)cc1 | 14.8% (inactive) |
| C=C1C(=O)O[C@H]2[C@H]1CC/C(COC(=O)n1ccnc1)=C\CC[C@@]1(C)O[C@@H]21 | 64.3% (inactive) |
| Cc1ccc(Cl)cc1Nc1nc(C(F)(F)F)ccc1C(=O)N/N=C/c1cccnc1 | 3.36% (active) |
| CC(Cc1cccc(C(F)(F)F)c1)NCCOC(=O)c1ccccc1 (stereo not drawn) | 102% (inactive) |
| CC(C)=CCC[C@](C)(O)[C@H]1CC[C@]2(C)[C@@H]1CC[C@@H]1[C@@]3(C)C/C(=C/c4ccc(Br)cc4)C(=O)C(C)(C)[C@@H]3CC[C@]12C | 92.9% (inactive) |
| CC1(C)Cc2c(Br)c(Br)c(Br)c(OCC(O)CN3CCOCC3)c2O1 (stereo not drawn) | -34.1% (active) |

| Structure (SMILES) | growth |
| --- | --- |
| COc1cc(-c2ccc(-[n+]3nc(-c4ccc([N+](=O)[O-])cc4)nn3-c3ccc([N+](=O)[O-])cc3)c(OC)c2)ccc1-[n+]1nc(-c2ccc([N+](=O)[O-])cc2)nn1-c1ccc([N+](=O)[O-])cc1 | 14.2% (inactive) |
| Cc1ccc(S(=O)(=O)c2c(COC(=O)c3cccc(C)c3)c(-c3ccccc3)nn2C)cc1 | 30.2% (inactive) |
| O=C1OCC2=C1C(c1cccc(C(F)(F)F)c1)c1cc3c(cc1N2CCO)OCO3 (stereo not drawn) | -24.9% (active) |
| COc1cc(-c2nc3cc(Cl)c(Cl)cc3[nH]2)ccc1OCC(=O)N=Nc1c(O)[nH]c2ccc(Cl)cc12 | -32.7% (active) |
| O=C1C=C(OCC=C(C(F)(F)F)C(F)(F)F)c2ccccc2C1=O | -30% (active) |
| CCOCc1nc2ccccc2c(=O)[nH]1 | 107% (inactive) |
| COC(=O)Nc1nc2ccc(C3(c4ccc(F)cc4)OCCO3)cc2[nH]1 | -25.1% (active) |
| C[n+]1c2ccccc2nc2ccccc21 | 13.3% (inactive) |
| CC[C@@H]1NC(=O)[C@H]([C@H](O)[C@H](C)C/C=C/c2ccc(CN3C(=O)C(C)=C(C)C3=O)cc2)N(C)C(=O)[C@H](C(C)C)N(C)C(=O)[C@H](CC(C)C)N(C)C(=O)[C@H](CC(C)C)N(C)C(=O)[C@@H](C)NC(=O)[C@H](C)NC(=O)[C@H](CC(C)C)N(C)C(=O)[C@H](C(C)C)NC(=O)[C@H](CC(C)C)N(C)C(=O)CN(C)C1=O | 81.2% (inactive) |
| CC[C@H](CC[C@@H](C)[C@H]1CC[C@H]2[C@@H]3CC[C@@H]4CC(=O)/C(=C\c5ccncc5)C[C@]4(C)[C@H]3CC[C@]12C)C(C)C | 83.1% (inactive) |
| Cc1nc2sc(C(=O)Nc3cccc4ncccc34)c(N)c2cc1C(C)O (stereo not drawn) | 33% (inactive) |
| CC(=O)Cc1ccccn1 | 85.4% (inactive) |
| CC1Cc2c(N(C)C)ncnc2N(C)c2ccc(Cl)cc21 (stereo not drawn) | -7.29% (active) |
| O=C(Nc1ccc(C(=O)Nc2ccc(C3=NCCCN3)cc2)cc1)Nc1ccc(C2=NCCCN2)cc1 | 44.2% (inactive) |
| NNC(=O)Oc1c(Cl)cc(Cl)cc1[N+](=O)[O-] | 98.3% (inactive) |
| CCC(=O)Nc1ccccc1C#C/C=C\C#Cc1ccccc1SC | -16.2% (active) |
